Data from PubChem BioAssay (NCATS).
Records with an inconclusive call do not appear. A call without a number means that no potency is given here. Unmarked numbers belong to inactive results. Active and inactive are the calls of the source. Calls come from the whole dose curve; tested in HEK293 reporter line.

assay: qHTS for Inhibitors of the Functional Ribonucleoprotein Complex (vRNP) of Lassa (LASV) Arenavirus: LASV Primary Screen - GLuc reporter signal (AID 1347082); conditions: LASV minigenome vRNP, Gaussia luciferase reporter; series mostly up to 57.5 µM; note: nearly all actives have a fitted effect of over 60% in size

SMILES | Potency | activity change, negative = inhibition
CC(C)(OC1OC(CO)C(O)C(O)C1O)[C@H]1Oc2ccc3ccc(=O)oc3c2[C@H]1O (stereo not given in full) | inactive | 
Cn1c(=O)c2nncnc2n(C)c1=O | inactive | 
COc1ccccc1NC(C)=O | inactive | 
CC(=O)O[C@H]1CC[C@@]2(C)[C@H](C1)C(=O)C[C@H]1[C@@H]3CC[C@@H]4[C@@H](CN5C[C@@H](C)CC[C@H]5[C@@]4(C)O)[C@@H]3C[C@@H]12 | inactive | 
O=c1cc(-c2ccc(O)cc2)oc2c([C@@H]3O[C@H](CO)[C@@H](O)[C@H](O)[C@H]3O)c(O)c([C@@H]3O[C@H](CO)[C@@H](O)[C@H](O)[C@H]3O)c(O)c12 | inactive | 
O=C(Nc1ccc(Br)cc1)C(c1ccccc1)c1ccccc1 | inactive | 
COC(=O)C(O)C(O)(CCC(C)C)C(=O)OC1C(OC)=CC23CCCN2CCc2cc4c(cc2C13)OCO4 (stereo not given) | inactive | 
CC1=CC(C/C(C)=C/COc2ccc3ccc(=O)oc3c2)OC1=O (stereo not given) | inactive | 
C=C1C(=O)O[C@H]2C[C@]3(C)C([C@@H](OC(=O)/C(C)=C/C)[C@H]12)[C@](C)(O)CC[C@H]3O (stereo not given in full) | inactive | 
COc1ccc(-c2cc(=O)c3c(O)cc(OC4OC(COC5OC(C)C(O)C(O)C5O)C(O)C(O)C4O)cc3o2)cc1O (stereo not given) | inactive | 
CC[C@H]1OC(=O)[C@H](C)[C@@H](O[C@H]2C[C@@](C)(OC)[C@@H](O)[C@H](C)O2)[C@H](C)[C@@H](O[C@@H]2O[C@@H](C)C[C@H](N(C)C)[C@@H]2O)[C@](C)(O)C[C@@H](C)C(=O)[C@H](C)[C@@H](O)[C@]1(C)O | inactive | 
C=CC[C@]12C=C(OC)C(=O)C=C1O[C@@H](c1ccc3c(c1)OCO3)[C@H]2C | inactive | 
Nc1nc(=O)n([C@H]2CSC(CO)O2)cc1F (stereo not given in full) | inactive | 
O=C(O)/C=C/c1ccc2c(c1)OCO2 | inactive | 
O=C(O)COc1ccc(Cl)cc1CO | inactive | 
CC(=O)C1CCC2(O)C3CCC4=CC(=O)CCC4(C)C3CCC12C (stereo not given) | inactive | 
COC(=O)C1=CO[C@@H](C)[C@@H]2CN3CC[C@@]4(C(=O)Nc5ccccc54)[C@@H]3C[C@H]12 | inactive | 
COc1c2c(cc3oc(C)cc(=O)c13)OC(C(C)(C)OC1OC(CO)C(O)C(O)C1O)C2 (stereo not given) | inactive | 
C[C@H]1OC(=O)CC[C@@H]2[C@]1(C)CCC1[C@@]2(C)CC[C@@]2(C)C3CC(C)(C)CC[C@]3(CO)CC[C@]12C (stereo not given in full) | inactive | 
O=C1CCCCCCCCCCCCCC1 | inactive | 

SMILES | Potency | activity change, negative = inhibition
CCC(CC)C(=O)O | inactive | 
C=C1CCC2C(C)(C)[C@@H](O)CC[C@@]2(C)[C@@H]1COc1ccc2ccc(=O)oc2c1 (stereo not given in full) | inactive | 
NCc1ccccc1 | inactive | 
CCCCC[C@H](O)/C=C/C=C\C/C=C\C=C\[C@@H](O)CCCC(=O)O |  | 2.34% [at 0.757 µM]
O=c1[nH]c(=O)c2ncn(C3OC(CO)C(O)C3O)c2[nH]1 (stereo not given) | inactive | 
CCOC(=O)c1cc(=O)[nH]c2ccccc12 | inactive | 
COc1ccc(COC(C)=O)cc1 | inactive | 
CCCCCC(C)O (stereo not given) | inactive | 
CCCCCCCCCCCC(=O)c1c(O)cccc1O | inactive | 
Cc1cc(O)c2c(c1)C(O)(C1OC(CO)C(O)C(O)C1O)c1cccc(O)c1C2=O (stereo not given) | inactive | 
O=c1cc(-c2ccccc2)c2c(O)cc(O)cc2o1 | inactive | 
CCc1ccc(O)c(OC)c1 | inactive | 
CC(C)=CCC/C(C)=C/COC=O | inactive | 
COc1ccc(C(=O)OC2CC3CC[C@H](C2)N3C(C)=O)cc1OC (stereo not given in full) | inactive | 
COc1ccc(/C=C/C(=O)O)cc1 | inactive | 
NCCC[C@H](N)CC(=O)N[C@H]1CNC(=O)[C@H]([C@H]2C[C@H](O)N=C(N)N2)NC(=O)C(=CNC(N)=O)NC(=O)[C@H](CO)NC(=O)[C@H](CO)NC1=O | inactive | 
COc1ccc(-c2coc3cc(O[C@@H]4O[C@H](CO)[C@@H](O)[C@H](O)[C@H]4O)c(OC)cc3c2=O)cc1 | inactive | 
Cc1cc(=O)oc2cc3c(cc12)OCO3 | inactive | 
COC(=O)c1c(C)cc(O)c(C=O)c1O | inactive | 
CCCCCCCC1CCC(=O)O1 (stereo not given) | inactive | 

assay: qHTS for Inhibitors of the Functional Ribonucleoprotein Complex (vRNP) of Lassa (LASV) Arenavirus: Viability assay - alamar blue signal for LASV Primary Screen (AID 1347083); conditions: cell viability, alamar blue fluorescence (LASV minigenome counter-screen); series mostly up to 57.5 µM; note: nearly all actives have a fitted effect of over 80% in size

SMILES | Potency | activity change, negative = reduced viability
CC(C)(OC1OC(CO)C(O)C(O)C1O)[C@H]1Oc2ccc3ccc(=O)oc3c2[C@H]1O (stereo not given in full) | inactive | 
Cn1c(=O)c2nncnc2n(C)c1=O | inactive | 
COc1ccccc1NC(C)=O | inactive | 
CC(=O)O[C@H]1CC[C@@]2(C)[C@H](C1)C(=O)C[C@H]1[C@@H]3CC[C@@H]4[C@@H](CN5C[C@@H](C)CC[C@H]5[C@@]4(C)O)[C@@H]3C[C@@H]12 | inactive | 
O=c1cc(-c2ccc(O)cc2)oc2c([C@@H]3O[C@H](CO)[C@@H](O)[C@H](O)[C@H]3O)c(O)c([C@@H]3O[C@H](CO)[C@@H](O)[C@H](O)[C@H]3O)c(O)c12 | inactive | 
O=C(Nc1ccc(Br)cc1)C(c1ccccc1)c1ccccc1 | inactive | 
COC(=O)C(O)C(O)(CCC(C)C)C(=O)OC1C(OC)=CC23CCCN2CCc2cc4c(cc2C13)OCO4 (stereo not given) | inactive | 
CC1=CC(C/C(C)=C/COc2ccc3ccc(=O)oc3c2)OC1=O (stereo not given) | inactive | 
C=C1C(=O)O[C@H]2C[C@]3(C)C([C@@H](OC(=O)/C(C)=C/C)[C@H]12)[C@](C)(O)CC[C@H]3O (stereo not given in full) | inactive | 
COc1ccc(-c2cc(=O)c3c(O)cc(OC4OC(COC5OC(C)C(O)C(O)C5O)C(O)C(O)C4O)cc3o2)cc1O (stereo not given) | inactive | 
CC[C@H]1OC(=O)[C@H](C)[C@@H](O[C@H]2C[C@@](C)(OC)[C@@H](O)[C@H](C)O2)[C@H](C)[C@@H](O[C@@H]2O[C@@H](C)C[C@H](N(C)C)[C@@H]2O)[C@](C)(O)C[C@@H](C)C(=O)[C@H](C)[C@@H](O)[C@]1(C)O | inactive | 
C=CC[C@]12C=C(OC)C(=O)C=C1O[C@@H](c1ccc3c(c1)OCO3)[C@H]2C | inactive | 
Nc1nc(=O)n([C@H]2CSC(CO)O2)cc1F (stereo not given in full) | inactive | 
O=C(O)/C=C/c1ccc2c(c1)OCO2 | inactive | 
O=C(O)COc1ccc(Cl)cc1CO | inactive | 
CC(=O)C1CCC2(O)C3CCC4=CC(=O)CCC4(C)C3CCC12C (stereo not given) | inactive | 
COC(=O)C1=CO[C@@H](C)[C@@H]2CN3CC[C@@]4(C(=O)Nc5ccccc54)[C@@H]3C[C@H]12 | inactive | 
COc1c2c(cc3oc(C)cc(=O)c13)OC(C(C)(C)OC1OC(CO)C(O)C(O)C1O)C2 (stereo not given) | inactive | 
C[C@H]1OC(=O)CC[C@@H]2[C@]1(C)CCC1[C@@]2(C)CC[C@@]2(C)C3CC(C)(C)CC[C@]3(CO)CC[C@]12C (stereo not given in full) | inactive | 
O=C1CCCCCCCCCCCCCC1 | inactive | 

SMILES | Potency | activity change, negative = reduced viability
CCC(CC)C(=O)O | inactive | 
C=C1CCC2C(C)(C)[C@@H](O)CC[C@@]2(C)[C@@H]1COc1ccc2ccc(=O)oc2c1 (stereo not given in full) | inactive | 
NCc1ccccc1 | inactive | 
CCCCC[C@H](O)/C=C/C=C\C/C=C\C=C\[C@@H](O)CCCC(=O)O |  | 18.4% [at 0.757 µM]
O=c1[nH]c(=O)c2ncn(C3OC(CO)C(O)C3O)c2[nH]1 (stereo not given) | inactive | 
CCOC(=O)c1cc(=O)[nH]c2ccccc12 | inactive | 
COc1ccc(COC(C)=O)cc1 | inactive | 
CCCCCC(C)O (stereo not given) | inactive | 
CCCCCCCCCCCC(=O)c1c(O)cccc1O | inactive | 
Cc1cc(O)c2c(c1)C(O)(C1OC(CO)C(O)C(O)C1O)c1cccc(O)c1C2=O (stereo not given) | inactive | 
O=c1cc(-c2ccccc2)c2c(O)cc(O)cc2o1 | inactive | 
CCc1ccc(O)c(OC)c1 | inactive | 
CC(C)=CCC/C(C)=C/COC=O | inactive | 
COc1ccc(C(=O)OC2CC3CC[C@H](C2)N3C(C)=O)cc1OC (stereo not given in full) | inactive | 
COc1ccc(/C=C/C(=O)O)cc1 | inactive | 
NCCC[C@H](N)CC(=O)N[C@H]1CNC(=O)[C@H]([C@H]2C[C@H](O)N=C(N)N2)NC(=O)C(=CNC(N)=O)NC(=O)[C@H](CO)NC(=O)[C@H](CO)NC1=O | inactive | 
COc1ccc(-c2coc3cc(O[C@@H]4O[C@H](CO)[C@@H](O)[C@H](O)[C@H]4O)c(OC)cc3c2=O)cc1 | inactive | 
Cc1cc(=O)oc2cc3c(cc12)OCO3 | inactive | 
COC(=O)c1c(C)cc(O)c(C=O)c1O | inactive | 
CCCCCCCC1CCC(=O)O1 (stereo not given) | inactive | 
